Out of some 390,000 compounds screened, about 17,000 (4.4%) were called active. Roughly 8% stayed inconclusive and do not appear here. The call rests on the fitted dose curve; in most records, active means well fitted inhibition curve with a large enough effect; inconclusive means small, poorly fitted or top-dose-only effect; inactive means no such curve, though single readings can be large or run the other way. The entries come from a sample that favours actives as a whole.
target: Lysine-specific demethylase 4A (Homo sapiens) (UniProt O75164); assay: qHTS Assay for Inhibitors of JMJD2A-Tudor Domain; conditions: AlphaScreen JMJD2A-Tudor / H3K4me3 peptide binding; series mostly up to 114 µM; further: nearly all actives have a fitted effect of over 50% in size
Potency means the concentration at half of the fitted maximal effect.

Lysine-specific demethylase 4A (Homo sapiens), sequence (O75164 whole entry, looked up, the tested form may be a part): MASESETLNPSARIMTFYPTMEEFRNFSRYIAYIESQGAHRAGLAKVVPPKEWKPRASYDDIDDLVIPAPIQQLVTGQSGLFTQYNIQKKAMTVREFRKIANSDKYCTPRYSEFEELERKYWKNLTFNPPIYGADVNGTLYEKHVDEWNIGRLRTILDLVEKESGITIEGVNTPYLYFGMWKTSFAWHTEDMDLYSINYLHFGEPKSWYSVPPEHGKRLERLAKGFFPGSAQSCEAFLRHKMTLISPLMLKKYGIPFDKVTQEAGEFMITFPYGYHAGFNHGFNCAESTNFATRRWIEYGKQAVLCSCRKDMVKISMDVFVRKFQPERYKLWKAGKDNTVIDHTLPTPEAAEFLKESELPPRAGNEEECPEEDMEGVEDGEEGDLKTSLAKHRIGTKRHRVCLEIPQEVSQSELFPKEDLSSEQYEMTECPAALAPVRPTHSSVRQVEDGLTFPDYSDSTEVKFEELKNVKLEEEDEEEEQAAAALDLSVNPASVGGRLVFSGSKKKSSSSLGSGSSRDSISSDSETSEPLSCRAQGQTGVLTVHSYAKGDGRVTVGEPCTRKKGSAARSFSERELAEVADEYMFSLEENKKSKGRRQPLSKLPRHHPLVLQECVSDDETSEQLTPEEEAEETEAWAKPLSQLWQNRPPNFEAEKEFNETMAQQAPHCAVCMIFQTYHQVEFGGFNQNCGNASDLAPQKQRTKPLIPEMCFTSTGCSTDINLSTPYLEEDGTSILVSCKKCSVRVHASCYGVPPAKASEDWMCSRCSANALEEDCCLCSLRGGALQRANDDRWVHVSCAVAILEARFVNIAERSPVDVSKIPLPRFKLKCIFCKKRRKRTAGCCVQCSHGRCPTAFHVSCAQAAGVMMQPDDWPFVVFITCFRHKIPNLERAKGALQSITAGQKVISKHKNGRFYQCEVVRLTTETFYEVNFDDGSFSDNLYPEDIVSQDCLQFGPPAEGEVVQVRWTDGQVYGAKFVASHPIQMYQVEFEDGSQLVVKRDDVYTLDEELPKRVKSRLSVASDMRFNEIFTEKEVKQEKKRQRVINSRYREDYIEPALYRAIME

Potency, inactive:
CCN1CCN(c2ncnc3c2cnn3-c2ccc(C)c(C)c2)CC1
CCCOc1ccc(-c2cccc(NS(=O)(=O)c3ccccc3)c2)nn1
COc1ccc(S(=O)(=O)NCC(c2ccco2)N2CCOCC2)cc1 (stereo unspecified)
CN1CCN(CCCNC(=O)c2ccc(/C=C3\Oc4ccccc4N(Cc4ccc(Cl)cc4)C3=O)cc2)CC1
Cc1ccccc1NC(=O)CCOc1ccccc1
CCc1n[nH]c(=S)n1/N=C/c1c[nH]c2ccc(Br)cc12
O=C(/C=C/c1ccccc1)Nc1cc(-c2nc3cc(Cl)ccc3o2)ccc1Cl
CCOc1cc(C2c3c(-c4ccc(Br)cc4)n[nH]c3C(=O)N2c2ccc(Cl)cc2)ccc1O (stereo unspecified)
CCOc1ccccc1CNC(=O)c1ccc(-n2c(C)cc3c2CCC(C)C3)cc1 (stereo unspecified)
Cc1cc(NC(=O)CCC(=O)N(CC(=O)NCC2CCCO2)c2ccccc2C)no1 (stereo unspecified)
Cc1cc(C)cc(OCC(=O)Nc2c(C(=O)c3ccccc3)oc3ccccc23)c1
COc1ccc(C2/C=C\CN(Cc3ccco3)C(C)C(=O)N2Cc2ccc(F)cc2)cc1 (stereo unspecified)
CCOC(=O)C1CCN(Cc2nnc(-c3cccc(Br)c3)o2)CC1
O=C(C1CC1)N1CCc2cc(Br)cc(S(=O)(=O)N3CCN(c4ccccc4F)CC3)c21
COc1ccc(NC(=O)[C@H](NC(=O)[C@@H]2Cc3ccccc3CN2)c2ccccc2)cc1
O=C(COC(=O)Cc1ccc(F)cc1)Nc1cc(S(=O)(=O)N2CCOCC2)ccc1N1CCCC1
Cc1cc(C)n2nc(SCC(N)=O)nc2n1
Cc1ccc(Nc2nnc(-c3ccc(C)c(S(=O)(=O)N4CCCCC4)c3)c3ccccc23)cc1
Cc1nn2c(=O)cc(COC(=O)c3cccc(NC(=O)COc4ccccc4Cl)c3)nc2s1
O=C(Nc1nc2c(s1)CCCC2)c1ccccc1F
Cc1ccc(C)c(Cn2c(C)c(CNCc3ccc(F)cc3)c(C(=O)O)c2C)c1
CC(=O)NC(Cc1ccccc1)C(=O)NC1CCN(c2ncccc2[N+](=O)[O-])CC1 (stereo unspecified)
NC(=O)C1(Nc2ccc([N+](=O)[O-])cc2)CCCC1
COc1ccc(OCc2ccc(-c3nc(C#N)c(N4CCN(c5ccccc5)CC4)o3)o2)cc1
CCN(CC)C(=O)CSc1nc2ccsc2c(=O)n1Cc1ccccc1Cl
Cc1noc(/C=C/N(C)C)c1S(=O)(=O)N1CCCC(C(=O)Nc2cccc(F)c2)C1 (stereo unspecified)
CCc1ccccc1NC(=O)N1CCC2(CC1)Oc1ccccc1C(=O)N2Cc1ccccc1F
O=S(=O)(c1ccccc1)c1nc(-c2ccc(Cl)cc2Cl)oc1N1CCCCC1
C/C(=N/NC(=O)C1COc2ccccc2O1)c1ccco1 (stereo unspecified)
c1ccc(COc2ccccc2CNCc2cccnc2)cc1
O=C(c1ccco1)n1nc(-c2ccc(Cl)cc2)nc1NCc1ccccc1
CCOC(=O)C1CCCN(C(=O)Cn2ncc3c(=O)oc4ccc(C)cc4c32)C1 (stereo unspecified)
COc1ccc(-c2nc3ccccc3s2)cc1NC(=O)COc1ccccc1C
COCCCNC(=O)c1ccc(NC(=O)c2nsc3ccccc23)cc1
CCN(CC)CCNC(=O)Cn1ncc2c3ccccc3n(Cc3ccccc3C)c2c1=O
CCOc1cc2[nH]c(=S)n(CCN3CCCCC3C)c(=O)c2cc1OCC (stereo unspecified)
CSc1ncc(Cl)c(C(=O)Nc2ccc(S(=O)(=O)N3CCCC(C)C3)cc2)n1 (stereo unspecified)
O=C(Nc1nnc(Cc2ccc(Cl)cc2)s1)c1ccncc1
COc1ccc(S(=O)(=O)Nc2ccccc2C(=O)N2CCCC2)cc1C
COc1ccccc1NC(=O)Cn1cnc2ccc(S(=O)(=O)N3CCC(C)CC3)cc2c1=O
CCOc1ccc(NC(=O)Cn2c(=O)n(CCCC(=O)NCc3ccc4c(c3)OCO4)c(=O)c3ccccc32)cc1
CCOc1ccc(CNC(=O)c2ccc3c(c2)nnn3C2CCCC2)cc1
O=C(c1ccc2c(=O)n(Cc3ccco3)c(=S)[nH]c2c1)N1CCCC1
CN(C)C(=O)c1nc2ccc(Cl)cn2c1CN1CCN(c2ncccn2)CC1
Cc1oc(-c2ccccc2F)nc1CN1CCC(C(=O)NCCc2ccc(Cl)cc2)CC1
COc1ccc(C(=O)NC(C)CCc2ccccc2)c(OC)c1 (stereo unspecified)
Nc1cc(N)nc(SCc2ccc(Cl)cc2)n1
COc1ccccc1OCCCn1c(-c2ccc(Cl)cc2)nc2ccccc2c1=O
CC1CCC(N2CC(=O)N(CCC3=CCCCC3)C(c3ccc(F)cc3)C2=O)CC1 (stereo unspecified)
O=C(c1ccc2c(c1)N(Cc1ccccc1)C(=O)c1ccccc1S2(=O)=O)N1CCC(Cc2ccccc2)CC1
CCOC(=O)c1c(N)n(-c2cccc(C)c2C)c2nc3ccccc3nc12
CCn1c(=O)cc(OCC(=O)Nc2cc(Cl)c(OC)cc2OC)c2ccccc21
CCCCn1cc(S(=O)(=O)c2ccc(OCC)cc2)c(=O)c2cc(OC)c(OC)cc21
CCOC(=O)c1c(C)oc2nc(C)nc(Nc3ccc(CC)cc3)c12
O=C(CN1c2ccccc2S(=O)(=O)c2ccccc21)Nc1cccc(C(F)(F)F)c1
O=C1CC[C@@H]2CC3(C[C@@H]4CCN1[C@H]24)Nc1cc([N+](=O)[O-])ccc1NC3=NC1CCCCC1 (stereo partly specified)
COC(=O)c1ccc(NC(=S)NN2CCOCC2)cc1
COc1ccccc1NC(=O)c1ccc2nc(N3C(=O)CCC3=O)sc2c1
Cc1cccc(N2CCN(C(=O)c3ccc4c(c3)CCN4S(=O)(=O)c3ccccc3)CC2)c1C
COc1ccccc1/C=C/C=N/NC(=O)CN1CCN(Cc2ccccc2)CC1
Cn1c(=O)c2c(n3c4ccccc4nc13)NC(=O)CC2c1cccc(Cl)c1 (stereo unspecified)
Cc1nc2nc(SCC(=O)NC3CCC(C)CC3)nn2c(C)c1Cc1ccccc1Cl (stereo unspecified)
Cc1ccc(C)c(N2CCN(C(=O)Cn3ncn4cccc4c3=O)CC2)c1
COc1ccccc1CNCc1ccc(C(=O)O)s1
COC(=O)c1ccc(NC(=O)c2cccc3c2C(=O)N(C2CCCCC2)C3)cc1
COc1ccccc1Nc1nc(N)nc(CSC(=S)N2CCOCC2)n1
COc1cc(Cl)c(NC(=O)C(NS(=O)(=O)c2cccs2)C(C)C)c(OC)c1 (stereo unspecified)
CCOC(=O)c1ccc(NC(=O)c2csc3c2CCCCC3)cc1
Cc1ccc(NC(=O)c2nc(S(=O)(=O)Cc3cccc(C)c3)ncc2Cl)cc1
CCOC(=O)C1CCN(S(=O)(=O)c2cc(F)ccc2OC)CC1
O=C1CCCCN1CCCC(=O)N1CCCC(Nc2ccc(F)cc2)C1 (stereo unspecified)
O=C(COc1ccccc1[N+](=O)[O-])N/N=C/c1ccc[nH]1

Potency, active:
CSCc1nnc(NC(=O)c2ccc(S(=O)(=O)N3CCCCC3C)cc2)o1 (stereo unspecified) 50.1 µM
CCOc1cc(CN2CCN(C(=O)CC(C)C)CC2)ccc1OC 3.16 µM
c1ccc(CSc2nnc(-c3ccco3)c(-c3ccco3)n2)cc1 17.8 µM
CCc1ccc(NC2Nc3cc(C)nn3S2)cc1 (stereo unspecified) 22.4 µM
S=c1[nH]nc(-c2cc(-c3ccsc3)n[nH]2)n1-c1ccccc1 44.7 µM
O=c1cc2nc(-c3ccccc3)nc(SCCOc3ccc(Cl)cc3)n2[nH]1 56.2 µM
C#CCOCCOCCOCCNc1nc(N2CCN(C(=O)[C@H](Cc3ccc(O)cc3)n3cc(C(N)CC(C)C)nn3)CC2)nc(N2CCN(C(=O)[C@H](CCC(=O)O)n3cc(C(N)[C@H](C)CC)nn3)CC2)n1 (stereo partly specified) 44.7 µM
S=C(NCCCc1cnc[nH]1)NCCCN(Cc1ccc(Cl)c(Cl)c1)c1ccc(Br)cn1 44.7 µM
C/C(CC(=O)NC(C)c1ccccc1)=N\NC(N)=S (stereo unspecified) 31.6 µM
CCCCOc1ccc(N(CC(=O)NCC2CCCO2)C(=O)CCC(=O)Nc2cc(C)ccn2)cc1 (stereo unspecified) 70.8 µM
COc1ccc(-c2nc3c4ccccc4n(CC(=O)Nc4ccc(C(C)=O)cc4)c(=O)n3n2)cc1 8.91 µM
O=C(Nn1cc(C(=O)N2CCN(c3ccccc3F)CC2)c2ccccc2c1=O)c1cnccn1 25.1 µM
S=C(NNC(=S)NC1CC2C=CC1C2)NC1CC2C=CC1C2 (stereo unspecified) 3.16 µM
CCCCCC(=O)NC(=S)NNC(=O)c1ccc([N+](=O)[O-])cc1 28.2 µM
COC1C(CO)OC(n2cnc3c(=S)nc(N)[nH]c32)C1O (stereo unspecified) 17.8 µM
CC(CN1CCCCC1)c1ccccc1 (stereo unspecified) 3.98 µM
Cc1ccc(C)c(NC(=S)NNC(=S)Nc2ccc(C(C)C)cc2)c1 56.2 µM
O=c1nc2s/c(=C\c3ccco3)c(=O)n2nc1Cc1ccccc1 50.1 µM
COc1cccc(Cn2c(SCc3ccc(C(=O)N4CCC(C)CC4)cc3)nc3ccncc32)c1 5.62 µM
CCCc1cc(-c2n[nH]c(=S)n2CC)c2ccccc2n1 79.4 µM
COc1cc(O)c2c(=O)c3c(O)c(O)ccc3oc2c1OC 89.1 µM
Cc1cccc2nc(-c3ccc(Cl)s3)c(Nc3ccc4c(c3)OCCO4)n12 31.6 µM
COc1ccccc1/C=N/N1CCN(Cc2ccccc2Cl)CC1 44.7 µM
CC(=O)NC1CCN(CC(=O)Nc2nccs2)CC1 31.6 µM

Reference: PubChem BioAssay AID504339 (National Center for Advancing Translational Sciences (NCATS), 2011)
